Screening results as filed in PubChem BioAssay.
Sampled rows, rich in hits. Any-hit rate of the full collection: about 1.3%.
RTF Ca sens inh: cardiac RTF calcium desensitization. P19429+P45379. inhibition, % at 7.15 µM. hit rate 0.12% among 340,000. AID 493244. IANBD-labeled cardiac RTF, Ca2+ fluorescence;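 active = inhibition above the mean inhibition of all tested compounds plus 3 SD, cut at about 17% in these data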;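 also: assay run at fixed EC70 calcium of 1.6 mM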
RTF Ca sens act: cardiac RTF calcium sensitization; P19429+P45379; IANBD-labeled TnC RTF fluorescence at EC20 calcium; 0% EC20 calcium, 100% full calcium; activation, % at 7.2 µM; hit rate 0.24% among 340,000; AID 493008;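 active = activation above the mean over all tested compounds plus 3 SD, cut at about 30% in these data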;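 also: rise in fluorescence read as greater calcium sensitivity of cardiac thin filaments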
CRFR2-BP antag: antagonists of CRF-binding protein/CRF-R2 receptor complex | HEK293 CRF-R2/CRF-BP, CRF-induced calcium fluorescence | inhibition, % at 11.8 µM | hit rate 0.59% among 350,000;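 active = inhibition of the ligand-induced calcium signal above about 50% at the single tested concentration, limit read from the data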
Keap1 Nrf2 FP: disrupts human Keap1 binding to Nrf2 peptide; Keap1 Kelch-Nrf2 peptide fluorescence polarization, 1536-well; inhibition, % at 9.4 µM; hit rate 0.15% among 340,000; AID 504523; in the data active = inhibition above about 12%;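 also: human Keap1 Kelch domain with fluorescein labeled Nrf2 9mer peptide probe; 0% = neutral control wells and 100% = peptide positive control; higher means more block of Keap1 binding to Nrf2 peptide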
Target sequence (Q14145 whole entry, looked up, the tested form may be a part): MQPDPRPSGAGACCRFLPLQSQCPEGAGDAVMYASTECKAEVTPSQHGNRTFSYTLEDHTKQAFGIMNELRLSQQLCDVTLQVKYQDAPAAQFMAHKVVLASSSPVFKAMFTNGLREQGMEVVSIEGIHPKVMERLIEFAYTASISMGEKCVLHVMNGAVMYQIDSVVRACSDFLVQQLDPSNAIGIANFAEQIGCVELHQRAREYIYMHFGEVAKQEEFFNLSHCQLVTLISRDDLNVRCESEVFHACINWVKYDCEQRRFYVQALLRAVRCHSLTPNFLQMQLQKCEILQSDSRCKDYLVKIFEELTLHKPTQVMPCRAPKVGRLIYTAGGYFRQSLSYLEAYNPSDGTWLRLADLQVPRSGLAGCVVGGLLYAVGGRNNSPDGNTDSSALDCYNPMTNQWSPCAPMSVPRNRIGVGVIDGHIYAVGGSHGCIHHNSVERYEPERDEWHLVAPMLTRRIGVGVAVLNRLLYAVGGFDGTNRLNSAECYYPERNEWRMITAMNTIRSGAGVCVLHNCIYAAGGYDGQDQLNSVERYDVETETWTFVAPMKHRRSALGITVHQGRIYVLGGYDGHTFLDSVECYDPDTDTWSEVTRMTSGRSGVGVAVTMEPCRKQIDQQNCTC
CRFR2-BP ag: CRF-BP/CRF-R2 complex agonism | HEK293 CRF-R2/CRF-BP, calcium dye fluorescence (FLIPR); percent of saturating CRF peptide response | activation, % at 13.2 µM | hit rate 0.46% among 350,000;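 active = activation of at least 50%, plus an integration ratio under a set limit after plate pattern correction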;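 also: plate controls were neutral control wells without compound for no effect and CRF at EC100 for full effect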
C-LANA FP: KSHV C-LANA DNA binding inhibition; MBP-C-LANA/FAM-LBS DNA binding, fluorescence polarization; inhibition, % at 9 µM; hit rate 0.078% among 340,000; AID 504423;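 active = highest replicate inhibition at or above 60% at 9 µM, even if other replicates fall short; inactive = all replicates below 60% inhibition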;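 also: 0% = neutral control wells and 100% = 4 µM acridine orange control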
* = called active by the depositor; i = inactive; / = no result given; + = active, no number.

SMILES | RTF Ca sens inh | RTF Ca sens act | CRFR2-BP antag | Keap1 Nrf2 FP | CRFR2-BP ag | C-LANA FP
O=C(Nc1ccccc1)N1CCC(C(=O)N2CCN(S(=O)(=O)c3cccc(F)c3)CC2)CC1 | -3.3 | 3.0 | -1.4 | 0.3 | -1.2 | -1.2
CCCn1nc(C(=O)Nc2cc(S(=O)(=O)Nc3ccc(OC)cc3)ccc2O)c2ccccc2c1=O | 1.8 | -3.0 | 54.4* | -3.5 | -0.8 | 0.8
Cc1ccc(-n2nnnc2SCc2nnc(-c3ccccc3Br)o2)c(C)c1 | 0.7 | 1.1 | 86.6* | -5.7 | -1.1 | 1.4
COc1ccc(/C=C2\SC(c3ccc(C)cc3)=NC2=O)cc1OC | -27.6 | 20.1 | -136.6 | -5.7 | 132.2* | 1.0
CCOCc1nnc(NC(=O)COc2ccc3c(c2)OCO3)s1 | -9.7 | -1.4 | -5.9 | 0.3 | 1.2 | 0.1
N#C/C(=C/c1ccc(N2CCOCC2)o1)C(=O)Nc1ccccc1 | -177.5 | 132.2* | -98.7 | -29.5 | 149.2* | -10.2
CSc1nnc(-c2sc(-c3ccccc3)nc2C)n1C | 4.6 | -1.6 | 55.3* | 1.1 | 0.1 | 1.4
CCOc1ccc(C(=O)C(C)OC(=O)c2cnc(C)cn2)cc1 (centres undefined) | -0.4 | 1.3 | -4.2 | 1.3 | -1.8 | 0.5
C#CCN1C(=O)S/C(=C/C=C/c2ccc(N(C)C)cc2)C1=O | -37.4 | 21.6 | -149.8 | -5.5 | 85.2* | -1.7
CCN(CC(=O)Nc1c(F)cccc1F)C(=O)CCCOc1ccccc1 | -7.3 | -6.6 | 4.5 | -1.7 | -0.8 | -1.2
CCN1C(=O)C(=O)N(CC(=O)c2[nH]c(C)c(C(C)=O)c2C)C1=O | -2.5 | -5.0 | -8.7 | 3.6 | 0.6 | 0.6
O=C(NC1CCSc2ccccc21)c1ccc(Cl)c(S(=O)(=O)N2CCOCC2)c1 (centres undefined) | -1.9 | -1.3 | -2.7 | -4.2 | -2.4 | -0.5
COc1cccc(/C=N/Nc2snc(SC)c2C#N)c1O | 9.2 | 1.4 | 39.5 | -1.5 | 69.3* | -0.3
COc1ccc(S(=O)(=O)N2CCOC2CNC(=O)C(=O)NCCc2ccccc2)cc1OC (centres undefined) | -4.3 | 0.8 | -23.1 | 0.4 | -3.0 | 0.6
Fc1cccc(NC(=S)NCCc2ccccc2)c1 | -4.3 | -6.3 | 15.6 | -3.4 | -0.1 | -0.1
C=CCSc1nnc(C)c(/C=C/Nc2ccc(Cl)cc2)n1 | / | / | -196.3 | -18.6 | 113.6* | -0.6
COC(=O)c1c(C)[nH]c(O)c1C=Nc1ccc(C(C)C)cc1 | -25.5 | 10.6 | -141.5 | -4.3 | 126.3* | 3.1
Cc1ccc(N(C(=O)c2nsc(Cl)c2Cl)C(C(=O)NC2CCCC2)c2ccc(O)cc2)cc1C (centres undefined) | -1.9 | -5.5 | 87.8* | -1.8 | -6.2 | -0.9
O=C(Nc1cc(S(=O)(=O)N2CCCCC2)ccc1N1CCCCC1)C1CC1 | -0.4 | -1.0 | 103.3* | 2.5 | 1.3 | -1.6
CC(=O)C[C@H](O)CC(=O)[C@H]1OC(=O)[C@@H](C)CCCCc2ccccc21 | -6.0 | -2.7 | -15.6 | -6.1 | -0.2 | 1.5
CC(C)=C1C2CCC1C(C(=O)Nc1sc(C)c(-c3ccc(C(C)C)cc3)c1C(N)=O)C2C(=O)O (centres undefined) | -2.0 | -6.5 | 108.6* | -0.5 | 78.4* | -0.1
CCc1ccc2oc(C(=O)Nc3cccnc3)c(C)c2c1 | -4.8 | 1.8 | -17.4 | 0.7 | 3.7 | -3.9
CCOC(=O)C1CCCN(C(=O)c2ccc(Cl)c(S(=O)(=O)N3CCCCC3)c2)C1 (centres undefined) | -5.6 | -0.7 | 53.5* | 4.8 | -0.4 | -0.8
Cn1c(=O)c(Nc2ccc(O)cc2)c2c3c(cccc31)C(=O)c1ccccc1-2 | -55.6 | 49.6* | 2.9 | 4.7 | 9.4 | -1.0
Cc1ccccc1N(C(=O)c1snc(C(N)=O)c1N)C(C(=O)NC1CCCCC1)c1ccc(O)cc1 (centres undefined) | 9.2 | 3.5 | 15.9 | -6.1 | 1.7 | -1.6
SMILES | RTF Ca sens inh | RTF Ca sens act | CRFR2-BP antag | Keap1 Nrf2 FP | CRFR2-BP ag | C-LANA FP
COc1ccccc1N1CCN(C(c2ccc(Cl)cc2)c2nnnn2C(C)(C)C)CC1 (centres undefined) | -2.9 | 0.1 | 119.0* | -3.1 | -1.6 | -0.3
Cc1cc(C)nc(SCC(=O)OCC(=O)Nc2nc3ccccc3s2)n1 | 1.4 | 2.7 | 2.5 | 3.7 | 1.6 | 6.2
COc1ccc(CNC(=O)CN2CCN(S(=O)(=O)c3cc(Br)ccc3Br)CC2)cc1OC | -7.4 | -0.5 | 59.9* | -2.0 | -1.2 | 0.4
COc1cc2c(cc1OC)CN(Cc1cc(=O)oc3cc(C)c(Cl)cc13)CC2 | 0.1 | -4.8 | -7.8 | -7.5 | 3.0 | -0.1
Cc1onc(-c2c(F)cccc2Cl)c1C(=O)N1CCN(c2ncc(Br)cn2)CC1 | 4.5 | -1.0 | 73.8* | 0.3 | 0.4 | -1.1
CNc1ccc(/C=C/C(=O)c2ccc3c(c2)OCCO3)cc1[N+](=O)[O-] | -4.8 | -1.2 | 13.4 | -0.9 | 0.5 | -0.5
Cc1nc(-n2nnc3cc(C)c(C)cc32)c2c3c(sc2n1)CCCC3 | -7.4 | 3.5 | -22.4 | 0.1 | 0.4 | 0.9
CC(Sc1nnnn1-c1ccccc1)C(=O)Nc1ccc(N2CCN(C)CC2)cc1 (centres undefined) | 2.5 | -3.5 | -1.8 | 5.3 | 2.1 | -1.7
C=CCc1ccccc1OCC(O)CNC(=O)c1ccccc1C(=O)O (centres undefined) | -4.2 | -1.9 | -5.0 | -1.0 | 0.0 | 12.5
O=C(CC(CC(=O)c1ccccc1)c1ccncc1)c1ccccc1 | 2.1 | -7.8 | 86.3* | -2.5 | -2.6 | -0.9
Cc1ccc(C)c(NC(=O)C(=O)NCCCN2CCOCC2)c1 | -9.4 | -0.8 | 1.1 | 3.9 | -1.4 | 0.3
Cc1ccc(CN(C)C(=O)CCc2c[nH]c3ccccc23)o1 | -0.3 | -2.2 | 56.6* | 0.0 | -2.1 | 0.4
COc1cc(C=Nc2c(C)cc(C)cc2C)ccc1OC(C)=O | -13.2 | 2.8 | 50.7* | -1.0 | -1.3 | 1.3
Cc1ccc(C(=O)COC(=O)CCN2C(=O)C3C4C=CC(C5CC45)C3C2=O)cc1 (centres undefined) | -0.3 | 4.6 | 91.1* | 5.5 | -2.8 | 0.5
O=[N+]([O-])c1cccnc1Sc1ccc(Cl)cc1 | -2.8 | 0.9 | 60.8* | 4.7 | -2.9 | -2.4
CN1CCN(c2nc3c(c(=O)[nH]c(=O)n3C)n2CC(N)=O)CC1 | 1.2 | 1.7 | 8.0 | -7.8 | -3.1 | -1.2
CCOC(=O)C1CCCN(C2=NC(=O)/C(=C/c3ccc(N(C)C)cc3)S2)C1 (centres undefined) | -90.5 | 65.3* | -45.9 | -110.0 | 68.6* | -36.0
O=C(Nc1ccc(O)cc1)c1ccccc1OCc1ccccc1 | -5.1 | -1.0 | 3.9 | 3.2 | -1.8 | 2.1
COc1ccc(/C=C2\SC(=O)N(CCC(=O)N3CCN(C)CC3)C2=O)cc1 | -3.3 | 53.5* | -14.3 | -5.3 | -0.5 | -0.3
O=C(COC(=O)C1(c2ccc(F)cc2)CCCC1)NCc1ccc2c(c1)OCO2 | -19.3 | -0.3 | 61.8* | 1.0 | -1.2 | 0.5
C=CCN(CC=C)S(=O)(=O)c1ccc(C(=O)Nc2nnc(COC)o2)cc1 | 10.9 | 4.3 | -8.6 | -6.4 | -0.2 | -1.5
Cc1ccc(-c2csc(Nc3ccc(C(=O)O)cc3)[n+]2Cc2ccccc2)cc1 | -7.1 | -2.4 | 69.0* | -2.8 | -7.0 | 1.9
